In assay [1] the target is Acetylcholinesterase (Homo sapiens) (UniProt P22303). Description: Acetylcholinesterase (AChE) small molecule antagonists: colormetric cell-based qHTS assay (AID 1347395). Note: nearly all actives have a fitted effect of over 30% in size. Note: potency is the fitted concentration of half-maximal effect. In a few lines:
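After overnight attachment at 37 C, SH-SY5Y cells get 30 min compound exposure; detection cocktail (acetylthiocholine, DTNB) then incubates 90 min at 37 C, and absorbance reflects AChE-generated thiocholine.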
(In general: qHTS replaces the single test concentration by a dilution series.)

Assay [2] has the same target. Description: Acetylcholinesterase (AChE) small molecule antagonists: enzyme-based qHTS assay (AID 1347397). Note: nearly all actives have a fitted effect of over 55% in size. Note: potency is the fitted concentration of half-maximal effect. The note with it: Potency: AChE enzyme activity inhibition; outcome: AChE enzyme activity inhibition. In a few lines: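 First, recombinant human AChE (50 mU/mL as dispensed) received test compound or DMSO. Second, plates stood 30 min at room temperature. Third, DTNB and acetylthiocholine were added, followed by 10 min at room temperature and colorimetric detection.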

Assay [3] has the same target. Description: Acetylcholinesterase (AChE) small molecule antagonists: fluorescence cell-based qHTS assay (AID 1347398). Note: nearly all actives have a fitted effect of over 50% in size. Note: potency is the fitted concentration of half-maximal effect. The settings on record: Potency: AChE activity; outcome: AChE activity. In a few lines:
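Homogeneous quantitative HTS format. SH-SY5Y cells seeded at 2,000 per well settle overnight at 37 C. Compound pretreatment runs 30 min (37 C, 5% CO2); substrate/probe mix then reacts 40 min at RT before reading 490/520 nm.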

The target is the same in assay [4]. As to the kind of experiment: Acetylcholinesterase (AChE) small molecule antagonists: enzyme-based qHTS assay with human liver microsomes (AID 1347399). Note: nearly all actives have a fitted effect of over 60% in size. The settings on record: Potency: qHTS inhibition; outcome: qHTS inhibition. In a few lines:
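Recombinant human AChE (50 mU/mL in the enzyme mix) and human liver microsomes (0.25 mg/mL final) were preincubated with compound and NADPH (0.25 mg/mL final) for 30 min at 37 C. Acetylthiocholine/DTNB was then added; thiocholine was read colorimetrically after 10 min at room temperature.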

SMILES strings stand for the structures. Where “and” joins values, the source holds several entries; their conditions need not be identical. Identical values can stand only once. Results filed as inconclusive are left out. Where a structure was tested more than once in an assay, its records may differ in their call. Calls of active or inactive are those of the source. Calls come from the whole dose curve.
% is set by controls: 0 for no effect and ±100 for the full control effect.

Chain of Acetylcholinesterase (Homo sapiens) (P22303 whole entry, looked up): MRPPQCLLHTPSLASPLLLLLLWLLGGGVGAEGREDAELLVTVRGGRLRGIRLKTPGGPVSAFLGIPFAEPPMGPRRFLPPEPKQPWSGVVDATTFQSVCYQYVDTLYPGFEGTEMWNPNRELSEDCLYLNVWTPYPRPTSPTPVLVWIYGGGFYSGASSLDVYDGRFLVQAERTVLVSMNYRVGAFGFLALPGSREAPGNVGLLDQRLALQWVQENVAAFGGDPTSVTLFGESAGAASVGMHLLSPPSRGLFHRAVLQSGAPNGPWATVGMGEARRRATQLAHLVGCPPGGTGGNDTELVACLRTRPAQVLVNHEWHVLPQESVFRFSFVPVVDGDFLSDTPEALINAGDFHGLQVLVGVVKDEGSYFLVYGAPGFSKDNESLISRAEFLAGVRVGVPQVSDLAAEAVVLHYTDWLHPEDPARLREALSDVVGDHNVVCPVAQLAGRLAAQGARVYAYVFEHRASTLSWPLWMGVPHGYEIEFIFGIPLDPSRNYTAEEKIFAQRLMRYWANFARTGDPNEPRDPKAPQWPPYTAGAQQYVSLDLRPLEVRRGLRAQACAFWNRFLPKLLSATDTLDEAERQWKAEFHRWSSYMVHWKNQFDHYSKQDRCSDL

With `CCN(CC)CC(=O)Nc1c(C)cccc1C(=O)OC`, the Potency result in assay [1], in assay [2], in assay [3] and in assay [4] was “inactive” throughout.

Take `CC1(C)[C@@H]2CC[C@@]1(C)C(=O)C2`: the Potency result in assay [1], in assay [2], in assay [3] and in assay [4] was “inactive” throughout.

As to `CCCCCCCCCCCCOC(=O)c1cc(O)c(O)c(O)c1`, the Potency entry in assay [1], in assay [3] and in assay [4] was “inactive” in each case. For the same molecule, the Potency in assay [2] is 35.4 µM (active) and 39.9 µM (active).

For `S=C(S)NCCNC(=S)S`, the Potency result in assay [1], in assay [2], in assay [3] and in assay [4] was “inactive” throughout.

Take `Cc1ccc(S(=O)(=O)O)cc1C`: the Potency entry in assay [1], in assay [2], in assay [3] and in assay [4] was “inactive” throughout.

In the case of `CC(=O)/C(C)=C/C1C(C)=CCCC1(C)C` (stereo not given), the Potency entry in assay [1], in assay [2], in assay [3] and in assay [4] was “inactive” throughout.

`Cc1c(OCC(F)(F)F)ccnc1CS(=O)c1nc2ccccc2[nH]1` (stereo not given): the Potency entry in assay [1], in assay [2], in assay [3] and in assay [4] was “inactive” in each case.

On to `CCCCCCCCCCO`, for which the Potency result in assay [1], in assay [2], in assay [3] and in assay [4] was “inactive” throughout.

Regarding `OC1CCCCCCCCCCC1`, the Potency result in assay [1], in assay [2], in assay [3] and in assay [4] was “inactive” in each case.

In the case of `CCCCNS(=O)(=O)c1ccc(C)cc1`, the Potency result in assay [1], in assay [2], in assay [3] and in assay [4] was “inactive” each time.

Consider `Nc1ncnc2nc[nH]c12`, for which the Potency result in assay [1], in assay [2], in assay [3] and in assay [4] was “inactive” in each case.

For `O=Cc1ccc(Cl)c([N+](=O)[O-])c1`, the Potency in assay [1] was 39.9 µM (active). Further, the Potency entry in assay [2], in assay [3] and in assay [4] was “inactive” each time.

Turning to `CCCCC(CC)COC(=O)CC(C(=O)OCC(CC)CCCC)S(=O)(=O)O` (stereo not given), the Potency entry in assay [1], in assay [2], in assay [3] and in assay [4] was “inactive” each time.

On to `Cc1ccc(C=O)cc1`, for which the Potency result in assay [1], in assay [2], in assay [3] and in assay [4] was “inactive” each time.

With `O=C1OC(O)C(C(Cl)Cl)=C1Cl` (stereo not given), the Potency entry in assay [1], in assay [2], in assay [3] and in assay [4] was “inactive” each time.

For `O=C1CCC(N2C(=O)c3ccccc3C2=O)C(=O)N1` (stereo not given), the Potency entry in assay [1], in assay [2], in assay [3] and in assay [4] was “inactive” in each case.

For the molecule `C/C=C(C)/C=C/C=C(C)C`, the Potency entry in assay [1], in assay [2], in assay [3] and in assay [4] was “inactive” throughout.

Consider `CCCCCCCC/C=C\CCCCCCCC(N)=O`, for which the Potency entry in assay [1], in assay [2], in assay [3] and in assay [4] was “inactive” throughout.

On to `CC(C)CCCCCOC(=O)CS`, for which the Potency result in assay [1], in assay [2], in assay [3] and in assay [4] was “inactive” throughout.

In the case of `CCCCC(CC)C(=O)O` (stereo not given), the Potency result in assay [1], in assay [2], in assay [3] and in assay [4] was “inactive” in each case.

With `C#C[C@]1(O)CC[C@H]2[C@@H]3CCc4cc(OC)ccc4[C@H]3CC[C@@]21C`, the Potency entry in assay [1], in assay [2], in assay [3] and in assay [4] was “inactive” throughout.

Turning to `O=C(O)Cc1ccc2c(c1)C(=O)c1ccccc1CO2`, the Potency entry in assay [1], in assay [2], in assay [3] and in assay [4] was “inactive” in each case.

In the case of `O=Cc1cc2ccccc2o1`, the Potency entry in assay [1], in assay [2], in assay [3] and in assay [4] was “inactive” throughout.

In the case of `Cc1cccc2c1ccc1ccccc12`, the Potency entry in assay [1], in assay [2], in assay [3] and in assay [4] was “inactive” in each case.

Consider `FB(F)F`, for which the Potency result in assay [1], in assay [2], in assay [3] and in assay [4] was “inactive” each time.

With `COCc1c(C(C)C)nc(C(C)C)c(/C=C/[C@@H](O)C[C@@H](O)CC(=O)O)c1-c1ccc(F)cc1`, the Potency result in assay [1], in assay [2], in assay [3] and in assay [4] was “inactive” in each case.

With `Cc1ncc([N+](=O)[O-])n1C`, the Potency result in assay [1], in assay [2], in assay [3] and in assay [4] was “inactive” throughout.

Turning to `C=CCc1ccc(O)c(OC)c1`, the Potency entry in assay [1], in assay [2], in assay [3] and in assay [4] was “inactive” throughout.

Consider `Cn1cccc1`, for which the Potency entry in assay [1], in assay [2], in assay [3] and in assay [4] was “inactive” throughout.

In the case of `CC1(O)CSC(C)(O)CS1` (stereo not given), the Potency result in assay [1], in assay [2], in assay [3] and in assay [4] was “inactive” in each case.

As for `CN(C)C`, the Potency entry in assay [1], in assay [2], in assay [3] and in assay [4] was “inactive” throughout.

Consider `CCCCCC/C(C=O)=C\c1ccccc1`, for which the Potency result in assay [1], in assay [2], in assay [3] and in assay [4] was “inactive” in each case.

As for `CCN(CC)C(=O)c1cccc(C)c1`, the Potency result in assay [1], in assay [2], in assay [3] and in assay [4] was “inactive” each time.

Turning to `CC(=O)OCC(=O)[C@@]12N=C(C)O[C@@H]1C[C@H]1[C@@H]3CCC4=CC(=O)C=C[C@]4(C)[C@H]3[C@@H](O)C[C@@]12C`, the Potency entry in assay [1], in assay [2], in assay [3] and in assay [4] was “inactive” each time.

In the case of `CCC(C)(C)C`, the Potency result in assay [1], in assay [2], in assay [3] and in assay [4] was “inactive” each time.

Regarding `Cc1cc(C2(c3cc(C)c(O)cc3C)OS(=O)(=O)c3ccccc32)c(C)cc1O`, the Potency result in assay [1], in assay [2], in assay [3] and in assay [4] was “inactive” in each case.

Regarding `C=C[C@@H](C)CCC=C(C)C`, the Potency entry in assay [1], in assay [2], in assay [3] and in assay [4] was “inactive” throughout.

Take `O=C(OCCOCCOC(=O)c1ccccc1)c1ccccc1`: the Potency result in assay [1], in assay [2], in assay [3] and in assay [4] was “inactive” in each case.

For `Cc1ccc(C(=O)O)cc1[N+](=O)[O-]`, the Potency result in assay [1], in assay [2], in assay [3] and in assay [4] was “inactive” throughout.

Turning to `CCCCC(=O)OCC(=O)[C@H]1[C@H](C)C[C@H]2[C@@H]3C[C@H](F)C4=CC(=O)C=C[C@]4(C)[C@@]3(F)[C@@H](O)C[C@@]21C`, the Potency result in assay [1], in assay [2], in assay [3] and in assay [4] was “inactive” each time.

On to `CC1=CCC(=O)O1`, for which the Potency result in assay [1], in assay [2], in assay [3] and in assay [4] was “inactive” throughout.

Consider `Clc1cccc(C(c2ccc3nc[nH]c3c2)n2ccnc2)c1` (stereo not given), for which the Potency result in assay [1], in assay [2], in assay [3] and in assay [4] was “inactive” in each case.

On to `FC(F)(F)c1cccc(Cl)c1`, for which the Potency entry in assay [1], in assay [2], in assay [3] and in assay [4] was “inactive” each time.

On to `Cc1cn([C@H]2C=C[C@@H](CO)O2)c(=O)[nH]c1=O`, for which the Potency entry in assay [1], in assay [2], in assay [3] and in assay [4] was “inactive” in each case.

In the case of `CCCCCCn1c(=O)c2c(ncn2C)n(C)c1=O`, the Potency entry in assay [1], in assay [2], in assay [3] and in assay [4] was “inactive” throughout.

For `C=C(C)C(=O)OCCOP(=O)(O)OCCOC(=O)C(=C)C`, the Potency result in assay [1], in assay [2], in assay [3] and in assay [4] was “inactive” each time.

For `CC[C@H](c1ccc(O)cc1)[C@@H](CC)c1ccc(O)cc1`, the Potency entry in assay [1], in assay [2], in assay [3] and in assay [4] was “inactive” each time.

Consider `O=C(O)Cc1c(Cl)ccc(Cl)c1Cl`, for which the Potency result in assay [1], in assay [2], in assay [3] and in assay [4] was “inactive” throughout.

Turning to `CC1=C(/C=C/C(C)=C/C=C/C(C)=C/C(=O)Nc2ccc(O)cc2)C(C)(C)CCC1`, the Potency result in assay [1], in assay [2] and in assay [4] was “inactive” in each case. In addition, the Potency in assay [3] is 13.8 µM (active).

On to `Cc1oc(=O)oc1CN1CCN(c2cc3c(cc2F)c(=O)c(C(=O)O)c2n3C(C)S2)CC1` (stereo not given), for which the Potency result in assay [1], in assay [2], in assay [3] and in assay [4] was “inactive” in each case.

Consider `CCOc1ccccc1OCC1CNCCO1` (stereo not given), for which the molecule was classed as inactive in assay [1], in assay [2], in assay [3] and in assay [4].

Regarding `CC1(C)O[C@@H]2C[C@H]3[C@@H]4C[C@H](F)C5=CC(=O)CC[C@]5(C)[C@H]4[C@@H](O)C[C@]3(C)[C@]2(C(=O)CO)O1`, the Potency entry in assay [1], in assay [2], in assay [3] and in assay [4] was “inactive” each time.

In the case of `O=C(CS)Nc1ccccc1`, the Potency entry in assay [1], in assay [2], in assay [3] and in assay [4] was “inactive” each time.

In the case of `NC(=S)Nc1cccc2ccccc12`, in assay [1], the activity, negative = inhibition was -0.35% [at 10.5 µM] (inactive). Besides, the activity change, negative = inhibition in assay [2] is -0.679% [at 10.5 µM] (inactive); in assay [3], -3.97% [at 10.5 µM] (inactive); in assay [4], 0.729% [at 10.5 µM] (inactive).

Turning to `NC(=O)c1ccccc1O`, the Potency entry in assay [1], in assay [2], in assay [3] and in assay [4] was “inactive” in each case.

`CC(C)c1ccccc1N`: the Potency entry in assay [1], in assay [2], in assay [3] and in assay [4] was “inactive” in each case.

Regarding `CN1CCN(C(c2ccccc2)c2ccccc2)CC1`, the Potency entry in assay [1], in assay [2], in assay [3] and in assay [4] was “inactive” each time.

In the case of `C[C@@H](O[C@H]1OCCN(Cc2n[nH]c(=O)[nH]2)[C@H]1c1ccc(F)cc1)c1cc(C(F)(F)F)cc(C(F)(F)F)c1`, the Potency result in assay [1], in assay [2], in assay [3] and in assay [4] was “inactive” throughout.

Consider `C=C(C)CNCC`, for which the Potency entry in assay [1], in assay [2], in assay [3] and in assay [4] was “inactive” in each case.

For the molecule `Cc1cc(O)c2c(c1)C(=O)c1cc(O)cc(O)c1C2=O`, the Potency entry in assay [1], in assay [2] and in assay [4] was “inactive” throughout. For the same molecule, the Potency in assay [3] was 15.5 µM (active) and inactive.

Values taken from PubChem BioAssay (Tox21).
